hgDAF-12 ag: H. glycines DAF-12 receptor agonists, primary screen, cell-based, luminescence, HEK293, GAL4 fusion, UAS-luciferase; Nuclear hormone receptor DAF-12 (Heterodera glycines), GAL4 fusion; HEK293 GAL4-hgDAF12 UAS-luciferase reporter, agonist luminescence; normalized to butyrate control; activation, % at 6.8 µM; hit rate 1.8% among 370,000; AID 687014, 2013;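 active = activation above a cutoff set at the mean of all screened compounds plus 3 SD, cut at about 10% in these data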;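 note: 0% = DMSO wells and 100% = sodium butyrate wells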
hcDAF-12 act: H. contortus DAF-12 nuclear receptor activators, primary screen, cell-based, luminescence, HEK293, lit1-tk-luc reporter | HEK293 hcDAF-12 lit1-tk-luc reporter; 0% DMSO, 100% Δ7-dafachronic acid | activation, % at 6.8 µM | hit rate 1.4% among 370,000 | AID 652067, 2013;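 active = activation above the mean of all tested compounds plus 3 SD, cut at about 5.5% in these data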;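 note: 100% = response to 3 µM Δ7-dafachronic acid high control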
ssDAF-12 act: S. stercoralis DAF-12 nuclear receptor activators, primary screen, cell-based, luminescence, HEK293, GRIP1 co-expression, lit1-tk-luc; Nuclear hormone receptor DAF-12 (Strongyloides stercoralis); HEK293 ssDAF-12/GRIP1 lit1-tk-luc reporter; % of 3 µM dafachronic acid response; activation, % at 6.8 µM; hit rate 1% among 370,000; AID 652126, 2013;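 active = activation above the mean over all tested compounds plus 3 SD, cut at about 0.9% in these data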;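 note: 0% = DMSO-only wells and 100% = 3 µM delta7-dafachronic acid wells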
DAX1 inh-1: DAX1 (NR0B1) inhibitors on StAR promoter, primary screen, cell-based, luminescence, SF-1 (NR5A1), full-length DAX-1 | HEK293T StAR-luciferase reporter, SF-1/DAX-1 repression relief | hit rate 1.1% among 370,000 | inhibition, % at 6.8 µM;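 active = inhibition above the mean over all tested compounds plus 3 SD, cut at about 3.6% in these data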;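 note: 0% = DAX-1 cells with DMSO and 100% = cells lacking DAX-1 with DMSO; higher inhibition means more luminescence from relief of DAX-1 repression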
DAX1 inh-2: DAX1 (NR0B1) inhibitors, primary screen, cell-based, HEK293, Gal4-DAX1, luciferase luminescence | Nuclear receptor subfamily 0 group B member 1 (Homo sapiens), P51843 | HEK293 Gal4-DAX1 luciferase reporter | inhibition, % at 6.75 µM | hit rate 0.99% among 340,000 | AID 504766, 2011;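 active = inhibition above the mean over all tested compounds plus 3 SD, cut at about 4.2% in these data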;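 note: 0% = DAX1-transfected cells with DMSO and 100% = empty-vector control cells with DMSO; inhibition shows as a rise in luminescence from relieved DAX1 repression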
Target sequence (P51843 207-470 limits assumed): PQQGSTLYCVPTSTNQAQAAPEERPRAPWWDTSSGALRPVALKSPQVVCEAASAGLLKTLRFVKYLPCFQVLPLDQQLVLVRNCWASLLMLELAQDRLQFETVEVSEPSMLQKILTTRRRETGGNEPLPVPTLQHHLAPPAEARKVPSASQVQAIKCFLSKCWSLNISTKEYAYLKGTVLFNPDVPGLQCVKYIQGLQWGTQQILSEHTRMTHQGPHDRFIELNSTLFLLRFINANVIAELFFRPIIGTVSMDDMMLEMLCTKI
DAX1 conf: DAX1 (NR0B1) inhibitors relieving SF-1 repression, confirmation, cell-based, luminescence, HEK293T, full-length DAX-1, SF-1 activated StAR promoter; shares compounds with DAX1 inh-1; HEK293T StAR-promoter luciferase reporter, SF-1/DAX-1 repression; inhibition, % at 6.8 µM; hit rate 87% among 2,400;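 active = inhibition above the average of every tested compound plus 3 SD, cut at about 3.8% in these data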;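 note: 0% = DAX-1 cells with DMSO and 100% = no DAX-1 control cells with DMSO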
SF1 AF2mut Luc: StAR reporter signal changes without DAX1, counter-screen for DAX1 inhibitor project, cell-based, luminescence, AF-2 mutant SF-1, transactivation | hit rate 78% among 2,400 | AID 652136, 2013 | shares compounds with DAX1 inh-1 | HEK293 StAR-luciferase, SF-1 AF2 mutant | inhibition, % at 6.8 µM;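 active = inhibition above the mean of all tested compounds plus 3 SD, cut at about 3% in these data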;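 note: 0% = DAX-1 transfected cells with DMSO and 100% = cells without DAX-1 with DMSO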
An asterisk follows results filed as active; x = not tested or not shown. Hits are enriched below; roughly 4.1% of the tested compounds scored in any of these assays.

SMILES	hgDAF-12 ag	hcDAF-12 act	ssDAF-12 act	DAX1 inh-1	DAX1 inh-2	DAX1 conf	SF1 AF2mut Luc
O=C(Nc1ccc2c(c1)nc1n2CCSC1)c1ccccc1	12*	2	0	5.9*	-1	13*	8.6*
CCCCS(=O)(=O)N1CCCc2nc(-c3ccccc3)ccc21	2	-1	-1	0	x	x	x
CC1=C(C(=O)Nc2ccc(CC(=O)NCc3ccc(OC(C)C)cc3)cc2)SCCO1	8	5.9*	1.0*	15*	0	23*	-3
O=C(N/N=C/c1cc(Br)c(O)c(Br)c1)c1cc2c(ccc3ccccc32)o1	4	-1	0	5.2*	-1	3	1
O=C(NC1CCC1)C1CCC(=O)N(Cc2cccc(F)c2)C1 (stereo not drawn)	-1	-1	-1	-1	1	x	x
N#Cc1ccccc1NC(=O)c1ccc2c(Cl)c3c(nc2c1)CCCC3	4	0	-1	1	3	x	x
COc1ccccc1CNC(=O)c1ccc(Cl)c(NC2=NC3CS(=O)(=O)CC3S2)c1 (stereo not drawn)	-1	4	-1	1	1	x	x
O=C(Nc1ccc(Cl)cc1)Nc1ccccc1C(=O)N1CCCC1	4	0	-1	-1	x	x	x
Cc1ccc(-n2c(=S)[nH]c3nc4c(cc3c2=O)COC(C)(C)C4)cc1	2	3	-1	0	-1	x	x
CCOC(=O)c1nn(-c2ccccc2)cc1O	0	1	-1	1	1	x	x
COc1ccc(NC(=O)c2cc(F)cc(F)c2)cc1Cl	8	-1	-1	1	0	x	x
CCCn1c(C)cc(C(=O)COC(=O)c2cc(=O)[nH]c3ccccc23)c1C	11*	6.5*	1	5.4*	-1	9.3*	3.1*
O=C(N/N=C/c1ccoc1)c1ccc(Br)cc1	2	2	-1	-2	0	x	x
CC(=O)C1=C(C)N(CC(C)C)C(=S)NC1c1ccc(Br)cc1 (stereo not drawn)	-1	-2	-1	-1	x	x	x
Cc1c(C(=O)NCCCN2CCCCC2)oc2ccc3c(c12)C(O)CC1(CCCCC1)O3 (stereo not drawn)	0	-1	-1	5.7*	0	1	-1
CCOc1cc(N(CC)CC)ccc1/C=C(/C#N)c1nc2ccccc2[nH]1	2	-1	-1	0	6.5*	x	x
Cc1ccc(C(=O)CN2C(=O)NC3(CCCCCC3)C2=O)c(C)c1	6	2	-1	5.5*	1	4.2*	3.8*
N#Cc1c(NC(=O)CSc2nnc(-c3ccccc3)o2)sc2c1CCCC2	x	x	x	x	0	x	x
COc1ccc(CN2CCNC(=O)C2CC(=O)N(Cc2nccn2C)C(C)C)c(OC)c1 (stereo not drawn)	0	-1	-1	-1	4.4*	x	x
CCOc1cc(C(=O)NN=C2CCCC2)cc(OCC)c1OCC	-4	0	0	6.9*	0	1	-2
CCOc1cc(N2CCOCC2)c(OCC)cc1NC(=O)Cn1nc(C)c([N+](=O)[O-])c1C	2	-2	-1	4.7*	-1	2	1

Source: PubChem BioAssay (The Scripps Research Institute Molecular Screening Center)
